The source of these data is the supplement of paper PMC10127200.

Structures can show the parent of a compound that is named as a salt.

Holding throughout (experiment): Euclidean distance of Cell Painting phenotypic profile (signed KS, 77 features) to DMSO centroid (dimensionless distance); 5 or 10 uM (library dependent); higher = stronger phenotypic change vs DMSO (phenoactivity)
Common to all, as to settings: 48 h

One experiment deals with 786-O. The method, boiled down: (§1)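 Stained cells were imaged confocally at 20X with 9 fields per well, after 48 h of exposure to library compounds at 10 or 5 uM (set by library; 0.1% DMSO final). The cells were five cancer lines and a healthy fibroblast line. From the images, Harmony extracted 77 features, each expressed as a signed Kolmogorov-Smirnov statistic relative to same-plate vehicle wells. Phenoactivity is measured as Euclidean distance to the median vehicle profile, using plate-position-corrected, correlation-weighted profiles averaged across replicates at the top dose.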

The next experiment concerns A549. A digest of the protocol:
as §1

For another experiment, the system named is DU145. A digest of the protocol: as §1
The subject of another experiment is FB. The method, boiled down:
as §1

A further experiment deals with HEPG2. A digest of the protocol:
as §1

The test system of a further experiment is OVCAR4. The method, boiled down:
as §1

Turning to `O=C(CCCN1CC=C(n2c(=O)[nH]c3ccccc32)CC1)c1ccc(F)cc1` [Droperidol], the Euclidean distance with 786-O was 1.34; with A549, 0.569; in the experiment on DU145, 0.766; with FB it was 0.888; in the experiment on HEPG2 it was 0.689; in the experiment on OVCAR4, 0.73.

For `CCOc1ccc2c(-c3cccc(F)c3)nn(CC(=O)N(C)c3ccc4nc(C)oc4c3)c(=O)c2c1`, the Euclidean distance with 786-O was found to be 1.05; with A549, 0.995; in the experiment with DU145 it was 1.36; in the experiment with FB it was 0.808; in the experiment on HEPG2 it was 0.431; in the experiment with OVCAR4, 0.932.

Consider `CC(C)(F)C[C@H](N[C@@H](c1ccc(-c2ccc(S(C)(=O)=O)cc2)cc1)C(F)(F)F)C(=O)NC1(C#N)CC1` [Odanacatib (MK-0822)], for which the Euclidean distance with 786-O was 0.533; with A549 it was 2.1; with DU145, 0.7; with FB it was 0.656; in the experiment with HEPG2 it was 1.37; with OVCAR4, 0.985.

As to `CC(CNC(=O)c1cccnc1)NC(=O)c1cccnc1` (centres undefined) [Nicaraven], the Euclidean distance was 1.31 with 786-O; 0.748 with A549; 1 with DU145; 1 in the experiment with FB; 2.29 in the experiment on HEPG2; 1.91 in the experiment on OVCAR4.

As to `CNC(=O)[C@H](Cc1c[nH]c2ccccc12)NC(=O)[C@@H](CC(=O)NO)CC(C)C` [Ilomastat (GM6001. Galardin)], the Euclidean distance amounted to 1.02 with 786-O; 1.06 with A549; 1.22 in the experiment on DU145; 0.836 in the experiment on FB; 0.633 with HEPG2; 1.3 in the experiment on OVCAR4.

On to `CCS(=O)(=O)N1CCN(c2ccc(Nc3ncc(C(N)=O)c(NC4CC4)n3)cc2)CC1`, for which the Euclidean distance in the experiment on 786-O turned out to be 2.57; in the experiment on A549 it was 3.03; in the experiment with DU145 it was 3.16; in the experiment on FB it was 2.62; in the experiment with HEPG2 it was 2.51; in the experiment with OVCAR4 it was 3.39.

Take `Nc1nc(N)c(N=O)c(OCC2CCCCC2)n1`: the Euclidean distance came out at 1.11 in the experiment on 786-O; 1.58 in the experiment with A549; 0.998 with DU145; 1.01 with FB; 0.792 in the experiment with HEPG2; 1.38 in the experiment on OVCAR4.

Turning to `c1ccc2c(CC3=NCCN3)cccc2c1` [Naphazoline HCl], the Euclidean distance in the experiment on 786-O worked out at 1.23; in the experiment on A549, 0.672; with DU145, 1.11; in the experiment with FB it was 0.693; with HEPG2 it was 0.599; with OVCAR4, 0.531.

For `CCCCOc1cc(C(=O)OCCN(CC)CC)ccc1N` [Oxybuprocaine HCl], the Euclidean distance worked out at 1.13 in the experiment on 786-O; 0.889 in the experiment on A549; 1.18 with DU145; 0.902 in the experiment with FB; 0.935 in the experiment with HEPG2; 1.1 with OVCAR4.

In the case of `CC(C)c1nc(N(C)S(C)(=O)=O)nc(-c2ccc(F)cc2)c1/C=C/[C@@H](O)C[C@@H](O)CC(=O)O` [Rosuvastatin Calcium], the Euclidean distance in the experiment on 786-O amounted to 0.535; in the experiment on A549 it was 0.682; in the experiment with DU145 it was 2.17; in the experiment on FB it was 1.71; with HEPG2, 1.03; in the experiment on OVCAR4, 0.889.

As to `CCOCCn1c(C2CCN(CCc3ccc(C(C)(C)C(=O)O)cc3)CC2)nc2ccccc21` [Bilastine], the Euclidean distance with 786-O worked out at 1.25; with A549, 1.12; with DU145 it was 1.37; with FB it was 0.933; in the experiment with HEPG2 it was 0.505; in the experiment on OVCAR4, 0.894.

Consider `NC(=O)[C@@H]1CC[C@@H]2CN1C(=O)N2OS(=O)(=O)O` [Avibactam sodium], for which the Euclidean distance with 786-O turned out to be 1.03; in the experiment on A549 it was 0.85; in the experiment with DU145, 0.722; in the experiment with FB it was 0.925; with HEPG2 it was 0.607; with OVCAR4, 1.24.

As to `Cc1cncc(CN2CCC(=C3c4ccc(Cl)cc4CCc4cccnc43)CC2)c1` [Rupatadine Fumarate], the Euclidean distance in the experiment on 786-O was 1.51; in the experiment on A549, 1.15; in the experiment with DU145 it was 1.34; in the experiment on FB, 1.22; in the experiment on HEPG2, 1.69; in the experiment on OVCAR4, 1.27.

As to `CC(C)OC(=O)C(C)(C)Oc1ccc(C(=O)c2ccc(Cl)cc2)cc1` [Fenofibrate], the Euclidean distance in the experiment with 786-O came to 1.18; in the experiment with A549 it was 0.803; with DU145 it was 0.9; with FB, 1.1; in the experiment on HEPG2, 1.75; in the experiment on OVCAR4 it was 1.73.

On to `O=C(O)CCCc1cc2cc(Cl)ccc2n1S(=O)(=O)c1ccc2ncsc2c1` [Lanifibranor(IVA-337)], for which the Euclidean distance with 786-O was found to be 0.7; in the experiment with A549, 0.787; in the experiment on DU145, 0.862; in the experiment on FB, 0.874; in the experiment with HEPG2 it was 0.544; with OVCAR4, 1.53.

In the case of `CC[C@@H]1C(=O)OC[C@@H]1Cc1cncn1C` [Pilocarpine HCl], the Euclidean distance in the experiment with 786-O amounted to 1.14; in the experiment on A549, 0.624; in the experiment on DU145, 0.725; in the experiment with FB it was 0.78; in the experiment on HEPG2, 0.698; in the experiment on OVCAR4, 1.49.

Regarding `COc1cc(CCc2cc(NC(=O)c3ccc(N4CC(C)NC(C)C4)cc3)n[nH]2)cc(OC)c1` (centres undefined), the Euclidean distance in the experiment with 786-O is 1.7; in the experiment on A549, 1.94; in the experiment with DU145, 1.5; in the experiment with FB, 3.59; in the experiment on HEPG2 it was 2.79; in the experiment with OVCAR4, 1.46.

With `CN1CCC(OC(c2ccccc2)c2ccccc2)CC1` [Diphenylpyraline hydrochloride], the Euclidean distance in the experiment with 786-O is 0.93; with A549, 0.611; in the experiment on DU145, 2.19; with FB it was 1.17; in the experiment with HEPG2, 0.532; in the experiment with OVCAR4, 0.876.

For the compound `CCC(=O)NS(=O)(=O)c1ccc(-c2c(-c3ccccc3)noc2C)cc1` [Parecoxib Sodium], the Euclidean distance in the experiment on 786-O is 0.662; in the experiment with A549, 0.521; with DU145 it was 0.541; in the experiment on FB it was 0.844; in the experiment with HEPG2, 0.676; with OVCAR4, 0.905.
